What all share (test): NCI-60 one-dose screen, 48 h (100 = growth as untreated, 0 = no growth, -100 = all killed)
Details in all cases: 10 µM unless noted

Experiment [1] concerns SR leukemia.
Experiment [2] deals with RPMI-8226 leukemia.
For experiment [3], the system named is OVCAR-8 ovarian.
For experiment [4], the system named is OVCAR-5 ovarian.
Experiment [5] concerns OVCAR-4 ovarian.
Experiment [6] deals with SK-OV-3 ovarian.
Experiment [7] relates to IGROV1 ovarian.
The test system of experiment [8] is OVCAR-3 ovarian.
Experiment [9] deals with HS 578T breast.
The test system of experiment [10] is NCI/ADR-RES ovarian.
Experiment [11] concerns BT-549 breast.
In experiment [12] the test system is MDA-MB-435 melanoma.
For experiment [13], the system named is SW-620 colon.
Experiment [14] concerns MCF7 breast.
For experiment [15], the system named is HCT-116 colon.
Experiment [16] has as its system HCC-2998 colon.
The test system of experiment [17] is KM12 colon.
The test system of experiment [18] is T-47D breast.

The structures appear in SMILES notation. Compounds without any hit were thinned out: in the full panel of roughly 83,000, 20% have a hit.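 Testing used 96-well plates and a 48-hour single-concentration exposure. Example: -40 means 40% of the starting cells died.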 Unmarked numbers belong to inactive results. Activity calls are given as the source filed them. The calls were made as follows: active = growth percent below 10; inactive = the rest.

For `CCOC(=O)c1c(-c2ccc(C)cc2)c(C#N)c(=O)n(-c2cccc(C(F)(F)F)c2)c1N`, the growth in experiment [1] is 102%; in experiment [2], 104%; in experiment [3], 103%; in experiment [4], 93%; in experiment [5], 106%; in experiment [6] it was 108%. Moreover, the growth in experiment [7] was 107%; in experiment [8] it was 106%; in experiment [9], 105%; in experiment [10], 109%; in experiment [11], 113%; in experiment [12], 102%. The growth in experiment [13] was 101%; in [14], 94%; in [15], 103%; in experiment [16], 107%; in [17], 100%.
On to `N#C/C(=N\Nc1ccc(Cl)cc1)C(=O)Nc1cc(-c2ccccc2)nn1-c1ccccc1`, for which the growth in [1] is 89.4%; in experiment [2] it was 1.81% (active); in [3], 25.6%; in experiment [4] it was 81.6%; in experiment [5], 36.8%; in experiment [6], 26.4%. Moreover, the growth is 19.9% in [7]; 15.4% in [8]; 47% in experiment [9]; 29.7% in experiment [10]; 14.7% in [18]; 11.4% in experiment [11]. Besides, the growth in experiment [13] was 21.4%; in [14] it was 16.9%; in experiment [15], 8.26% (active); in [16], 39.4%; in [17] it was 32.4%.
Consider `CCCCC#Cc1c(/C=C(\CCCC)SCC)n(C)c(=O)[nH]c1=O`, for which the growth in experiment [1] was 93.4%; in experiment [2], 85.5%; in [3], 76.8%; in experiment [4], 99.3%; in experiment [5] it was 90.7%; in experiment [6] it was 106%. Further, the growth is 73.6% in [7]; 88.5% in [8]; 95.9% in [9]; 95.6% in [10]; 84.4% in experiment [18]; 100% in [11]. Moreover, the growth in experiment [13] was 106%; in experiment [14], 48.5%; in [15], 88.3%; in experiment [16], 104%; in [17], 113%.
Consider `N#Cc1cc(-c2ccnc(Nc3ccc(NC(=O)CCl)cc3)n2)ccc1N1CCCC1`, for which the growth is 1.78% (active) in experiment [1]; -24.3% (active) in experiment [2]; 6.56% (active) in experiment [3]; -9.19% (active) in [4]; -20.8% (active) in experiment [5]; -48.6% (active) in experiment [6]. Further, the growth is -1.3% (active) in experiment [7]; -46% (active) in experiment [8]; 12.6% in [9]; 10.9% in experiment [10]; -68.2% (active) in experiment [18]; -65% (active) in [11]. The growth was -36.9% (active) in experiment [13]; -19.1% (active) in [14]; -37.2% (active) in experiment [15]; -79.5% (active) in experiment [16]; -11.6% (active) in experiment [17].
As to `C=C(CN1CC=CCC1)[C@@H]1CC[C@]2(COC(C)=O)CC[C@]3(C)[C@H](CC[C@@H]4[C@@]5(C)CC[C@H](O)C(C)(C)[C@@H]5CC[C@]43C)[C@@H]12`, the growth was 90.4% in experiment [1]; 84.2% in [2]; 96.1% in experiment [3]; 132% in experiment [4]; 92.2% in experiment [5]; 115% in experiment [6]. Further, the growth is 112% in experiment [7]; 100% in experiment [8]; 103% in experiment [9]; 98.3% in experiment [10]; 106% in experiment [11]; 99.2% in experiment [12]. In addition, the growth was 97.4% in [13]; 90.4% in experiment [14]; 93.6% in experiment [15]; 112% in experiment [16]; 106% in experiment [17].
As to `N#C/C(=C\c1ccc(Br)cc1)n1nnc2c(F)cccc21`, the growth is 23.1% in experiment [1]; -20.2% (active) in experiment [2]; 7.76% (active) in [3]; 1.16% (active) in [4]; 14.1% in experiment [5]; 40.7% in [6]. Also, the growth in [7] is -24.3% (active); in experiment [8], -51.1% (active); in experiment [9] it was 11%; in experiment [10], 2.56% (active); in experiment [11], 12%; in experiment [12], -26.8% (active). Besides, the growth was -22.1% (active) in [13]; 12.7% in experiment [14]; -27.5% (active) in [15]; -38.4% (active) in [16]; 4.37% (active) in experiment [17].
With `C#CCn1cnc2cnc(Nc3cccc(NC(=O)CCl)c3)nc21`, the growth was 1.67% [6.25 µM] (active) in experiment [1]; -14.9% [6.25 µM] (active) in experiment [2]; 8.6% [6.25 µM] (active) in experiment [3]; 14.8% [6.25 µM] in experiment [4]; 13% [6.25 µM] in experiment [5]; 15.3% [6.25 µM] in experiment [6]. Also, the growth is -38.1% [6.25 µM] (active) in [7]; -44.9% [6.25 µM] (active) in [8]; 10.4% [6.25 µM] in experiment [9]; 2.34% [6.25 µM] (active) in experiment [10]; 5.42% [6.25 µM] (active) in [18]; 3.26% [6.25 µM] (active) in experiment [11]. Also, the growth in experiment [13] is 0.405% [6.25 µM] (active); in experiment [14], -6.48% [6.25 µM] (active); in experiment [15], -30.2% [6.25 µM] (active); in experiment [16], -11.4% [6.25 µM] (active); in experiment [17], -2.39% [6.25 µM] (active).
As for `C/C=C(/C)C(=O)O[C@@H]1CC(C)(C)CC2C34OC(=O)[C@@]21CC[C@@]3(C)[C@]1(C)CCC2C(C)(C)C(=O)CC[C@]2(C)C1C[C@@H]4Cl` (stereo partly specified), the growth in [1] is 108%; in [2], 91%; in [3], 96%; in [4], 95.9%; in [5] it was 96.2%; in experiment [6], 99.7%. Besides, the growth in experiment [7] is 96.8%; in experiment [8] it was 115%; in experiment [9], 99.8%; in experiment [10], 106%; in experiment [18] it was 99.1%; in experiment [11], 108%. In addition, the growth in [13] was 96.7%; in [14], 97.6%; in experiment [15] it was 86.2%; in experiment [16], 102%; in experiment [17], 104%.

Source of the values: PubChem BioAssay (NCI).
